From ChEMBL document CHEMBL3433997, “St. Jude Leishmania screening dataset” (2016)

Assays:
Type in all cases: functional
[1] = target: Solute carrier family 2, facilitated glucose transporter member 1 (Homo sapiens) (UniProt P11166); experiment: ST_JUDE_LEISH: Cytotoxicity at 2uM final concentration against transgenic Leishmania Mexicana promastigotes LmGLUT1 that are glucose transport deficient and complemented with the human glucose transporter GLUT1. Activity is measured by DNA content using SYBR green in vitro
[2] = target: Hexose transporter 1 (Plasmodium falciparum) (UniProt O97467); experiment: ST_JUDE_LEISH: Cytotoxicity at 2uM final concentration against transgenic Leishmania Mexicana promastigotes LmPfHT that are glucose transport deficient and complemented with the Plasmodium falciparum hexose transporter. Activity is measured by DNA content using SYBR green in vitro
[3] = target: Glucose transporter (Leishmania mexicana) (UniProt O61059); experiment: ST_JUDE_LEISH: Cytotoxicity at 2uM final concentration against transgenic Leishmania Mexicana promastigotes LmGT2 that are glucose transport deficient and complemented with the L. Mexicana glucose transporter 2. Activity is measured by DNA content using SYBR green in vitro

Chain of Solute carrier family 2, facilitated glucose transporter member 1 (Homo sapiens) (P11166 whole entry): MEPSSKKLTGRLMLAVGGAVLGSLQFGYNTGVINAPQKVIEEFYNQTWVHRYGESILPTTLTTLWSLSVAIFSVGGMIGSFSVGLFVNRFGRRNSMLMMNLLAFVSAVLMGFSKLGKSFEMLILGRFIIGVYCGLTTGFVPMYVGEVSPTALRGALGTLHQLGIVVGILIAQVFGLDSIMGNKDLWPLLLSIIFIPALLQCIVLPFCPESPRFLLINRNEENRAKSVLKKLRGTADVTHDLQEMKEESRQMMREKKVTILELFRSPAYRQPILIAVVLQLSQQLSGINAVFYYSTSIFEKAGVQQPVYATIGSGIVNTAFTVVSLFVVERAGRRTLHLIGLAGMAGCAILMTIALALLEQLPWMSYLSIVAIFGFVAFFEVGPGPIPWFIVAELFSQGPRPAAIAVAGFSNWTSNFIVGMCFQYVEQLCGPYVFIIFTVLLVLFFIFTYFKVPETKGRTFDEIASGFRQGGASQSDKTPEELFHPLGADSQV

SMILES | inhibition [1] | inhibition [2] | inhibition [3]
CCN(CCO)CCCC(C)Nc1ccnc2cc(Cl)ccc12 (stereo not drawn) | 7% | 7.44% | 6.05%
N#Cc1ccc(-c2ccc(C(=O)NCCCCN3CCC(n4cnc5ccccc54)CC3)cc2)cc1 | 3.46% | 3.72% | 5.28%
C[C@H](NC(=O)c1c(CN2CCC(N3CCCCC3)CC2)c(-c2ccccc2)nc2cc(O)ccc12)C1CCCCC1 | 4.25% | 4.06% | 3.03%
CC(C)C[C@H]1c2[nH]c3ccc(Cl)cc3c2CCN1C(=O)CCc1ccccc1 | 3.74% | 2.53% | -0.65%
OCCN1CCN(Cc2ccc(-c3ccc(-c4nc5cc(F)ccc5[nH]4)cc3)cc2)CC1 | 8.49% | 6.23% | 3.78%
CCN(CC)CCN(Cc1ccc(-c2ccc(C(F)(F)F)cc2)nc1)C(=O)Cn1cc(Cc2cnn(C)c2)c(=O)n2nc(-c3ccccc3)cc12 | 2.39% | 3.48% | 0.44%
CN1CCN(Cc2ccc(-c3cc4nccc(Nc5ccc(Oc6ccccc6)cc5)c4cc3Cl)o2)CC1 | 1.96% | 2.5% | 2.69%
CC(C)(C)c1nn(-c2ccc(Cl)cc2)c2[nH]c(=O)c(CNCc3ccc4c(c3)OCO4)cc12 | 4.55% | 3.31% | 5.03%
O=C(NCCCCN1CC=C(c2ccc3c(c2OCc2ccccc2)CCCC3)CC1)c1ccc(-c2ccc(C(F)(F)F)cc2)cc1 | -1.51% | -1.29% | -2.15%
COc1cc2nc(N3CCC(CNC(=O)c4cc5ccccc5s4)CC3)nc(N)c2cc1OC | 11.8% | 11% | 10.4%
CC[C@H](C)CNC(=O)c1cncc(-c2cccc(CNC3Cc4ccccc4C3)c2)c1 | -0.1% | 0.31% | -1.15%
